This is an account of results in PubChem BioAssay.

Calls of active or inactive are those of the source. Unless noted, the rule behind the calls is not given here.

The nature of assay [1]: resazurin metabolic signal in HepG2 cells – cell-based, resazurin fluorescence, 24 h, PK04 Diversity Set, profiling panel (AID 1172). Note: test concentration not given here. The conditions noted are these: HepG2 viability, higher = more signal. On the technique in general: Alamar Blue is a resazurin reagent that responds to reducing activity.
Assay [2] can be described thus: budding yeast growth changes without added modifier – OD600, strain BY4716, 24 h, basal condition, primary screen (AID 1173). The settings on record: S. cerevisiae BY4716 growth, OD600, 24 h; higher = more signal, called active from +8 up or from −8 down.
The nature of assay [3]: viability profiling in MM1S myeloma cells – cell-based, resazurin fluorescence, basal, 24 h, PK04 Diversity Set, profiling panel (AID 1174).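 Note: MM1S multiple myeloma cell line; test concentration not given here.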 The conditions noted are these: higher = more signal, called active from +8 up or from −8 down.
In assay [4] the target is Dihydroorotate dehydrogenase (quinone), mitochondrial (Plasmodium falciparum (isolate 3D7)) (UniProt Q08210). The experiment in a line: inhibition of P. falciparum DHODH – biochemical, C-terminal His tag, absorbance 600 nm, primary screen (AID 1175).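 Note: recombinant parasite enzyme with a five histidine tag at its C terminus; test concentration not given here.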 The conditions noted are these: PfDHODH enzyme, DCIP absorbance 600 nm; higher = more signal, called active from +8 up or from −8 down.

Assay [5] can be described thus: inhibition of PAO1 biofilm formation – strain PAO1, LB-PBS medium, absorbance 600 nm, primary screen (AID 1176). Note: test concentration not given here. The conditions noted are these: P. aeruginosa PAO1 growth/biofilm, A600, 12 h; higher = more signal.
Assay [6] is described as follows: growth modulation of vineyard yeast isolate – strain RM11-1a, OD600, basal, 24 h, primary screen (AID 1177).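 Note: cultures grown under basal conditions with no added stressor; test concentration not given here.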 The conditions noted are these: S. cerevisiae RM11-1a growth, OD600, 24 h; higher = more signal, called active from +8 up or from −8 down.
A short description of assay [7]: growth of efflux-deficient E. coli DRC39 – strain DRC39, OD650, 24 h, E. coli filamentation inducers, primary screen (AID 1178).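 Note: growth measured as culture turbidity by optical density at 650 nm; test concentration not given here.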 The settings on record: E. coli DRC39 acrAB, higher = more signal, called active from +8 up or from −8 down.
A short description of assay [8]: growth of efflux-deficient E. coli DRC39 – strain DRC39, OD650, 48 h, E. coli filamentation inducers, primary screen (AID 1179).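 Note: screen aims at cell division blockers that make cells filament.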 The settings on record: E. coli DRC39 delta-acrAB growth, higher = more signal, called active from +8 up or from −8 down.
Assay [9] is described as follows: viability profiling in RPMI8226 myeloma cells – cell-based, resazurin fluorescence, basal, 24 h, PK04 Diversity Set, profiling panel (AID 1180).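 Note: RPMI8826 multiple myeloma cell line at 5000 cells per well; test concentration not given here.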 The settings on record: higher = more signal.
Assay [10] concerns the target E3 ubiquitin-protein ligase XIAP (Homo sapiens) (UniProt P98170). Description: small molecules binding XIAP protein – biophysical, small-molecule microarray, fluorescence 635 nm, primary screen (AID 1181).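 Note: score merges 667 nm emission and signal to noise over triplicate slides.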 The conditions noted are these: higher = more signal.

Chain of Dihydroorotate dehydrogenase (quinone), mitochondrial (Plasmodium falciparum (isolate 3D7)) (Q08210 whole entry, looked up): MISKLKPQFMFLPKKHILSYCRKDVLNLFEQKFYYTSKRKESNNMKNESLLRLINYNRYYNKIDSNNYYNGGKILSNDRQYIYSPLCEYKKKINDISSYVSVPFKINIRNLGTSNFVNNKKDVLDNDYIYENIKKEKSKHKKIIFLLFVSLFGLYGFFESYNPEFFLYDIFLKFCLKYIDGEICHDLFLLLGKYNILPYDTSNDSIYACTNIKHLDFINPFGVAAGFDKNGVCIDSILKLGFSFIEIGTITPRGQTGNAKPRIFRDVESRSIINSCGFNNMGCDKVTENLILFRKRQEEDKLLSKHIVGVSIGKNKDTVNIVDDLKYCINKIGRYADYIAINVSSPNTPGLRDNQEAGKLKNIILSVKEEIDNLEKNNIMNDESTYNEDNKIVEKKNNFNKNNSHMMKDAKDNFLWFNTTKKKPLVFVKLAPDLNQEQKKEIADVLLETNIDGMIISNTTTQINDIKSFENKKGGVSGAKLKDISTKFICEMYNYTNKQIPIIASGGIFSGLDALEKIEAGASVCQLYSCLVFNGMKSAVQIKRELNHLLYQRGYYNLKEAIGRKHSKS
Chain of E3 ubiquitin-protein ligase XIAP (Homo sapiens) (P98170 whole entry, looked up): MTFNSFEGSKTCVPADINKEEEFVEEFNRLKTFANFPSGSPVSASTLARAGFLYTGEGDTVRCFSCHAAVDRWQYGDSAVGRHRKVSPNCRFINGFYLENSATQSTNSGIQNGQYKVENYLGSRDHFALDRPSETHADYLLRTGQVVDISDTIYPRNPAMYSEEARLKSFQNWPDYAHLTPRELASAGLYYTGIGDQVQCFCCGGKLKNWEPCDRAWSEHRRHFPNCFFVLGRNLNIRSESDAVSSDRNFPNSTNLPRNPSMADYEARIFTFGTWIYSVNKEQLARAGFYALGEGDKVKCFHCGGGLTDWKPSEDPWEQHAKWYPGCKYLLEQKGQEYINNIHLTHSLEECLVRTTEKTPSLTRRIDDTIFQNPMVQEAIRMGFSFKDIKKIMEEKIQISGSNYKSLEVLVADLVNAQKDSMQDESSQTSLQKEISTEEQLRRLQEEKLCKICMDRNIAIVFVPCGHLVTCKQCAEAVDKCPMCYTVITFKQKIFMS

For `CCCCC=C[C@@H](NC(=O)c1ccc(-c2ccccc2)cc1)c1ccccc1`, the z-score in [1] was 0.272; in assay [2], -0.447 (inactive); in assay [3] it was -0.821 (inactive); in assay [5] it was 0.191 (inactive); in assay [6], 0.491 (inactive); in assay [7], -0.335 (inactive). Also, the z-score in assay [8] was -0.0289 (inactive); in [9], -1.75. Moreover, the composite z-score in [4] is 0.34 (inactive); in assay [10], -0.0272.

For the compound `COC1OC[C@]2(C)[C@H]3C4=C(CN2C(=O)OC(C)(C)C)[C@H](C)C(CO)C(CO)C4CC[C@@H]13` (stereo not given in full), the z-score is -1.1 in assay [1]; 1.14 (inactive) in [2]; -1.25 (inactive) in assay [3]; 0.523 (inactive) in assay [5]; 1.06 (inactive) in assay [6]; -0.34 (inactive) in [7]. The z-score in [8] was 0.154 (inactive); in [9], -0.975. The composite z-score is -0.0528 (inactive) in [4] and 0.243 in [10].

Regarding `COC(=O)[C@@]1(Cc2ccccc2)[C@H]2c3cc(C(=O)N(C)C)n(Cc4c(CO)[nH]cc(C)c4=O)c3C[C@H]2CN1C(=O)c1ccccc1`, the z-score in assay [1] was -0.613; in assay [2] it was 1.79 (inactive); in assay [3], -0.706 (inactive); in assay [5], 0.507 (inactive); in assay [6], 1.24 (inactive); in [7] it was -0.198 (inactive). Further, the z-score in [8] is 0.0568 (inactive); in assay [9], 0.0961. Also, the composite z-score in assay [4] was 0.0442 (inactive); in [10], -0.0663.

With `O=C1OCC=C[C@H]2OC34C=CCN(Cc5ccccc5)C(=O)[C@H]3N(CCCCCCO)C(=O)[C@@H]4[C@@H]12` (stereo not given in full), the z-score in assay [1] is 1.07; in assay [2], -0.296 (inactive); in [3], 1.59 (inactive); in [5], 0.0683 (inactive); in assay [6], -0.739 (inactive); in assay [7], 0.693 (inactive). The z-score in assay [8] was 0.415 (inactive); in [9] it was 0.517. The composite z-score was -1.65 (inactive) in assay [4] and 0.052 in assay [10].

On to `CC(C)Cc1ccc(CN2CC[C@@H](NC(=O)Nc3ccccc3)C2)cc1`, for which the z-score in assay [1] was -5.14; in [2], -17.3 (active); in assay [3], -9.38 (active); in assay [5], 0.294 (inactive); in assay [6], -4.95 (inactive); in [7] it was 0.451 (inactive). For the same compound, the z-score was -0.748 (inactive) in assay [8] and -4.87 in assay [9]. The composite z-score is 0.545 (inactive) in assay [4] and -0.209 in assay [10].

Turning to `CO[C@]12C=C(Br)[C@@H](C[C@@H]1c1cccc(C)c1)[C@@]1(CO1)C2=O`, the z-score was 1.17 in assay [1]; -5.41 (inactive) in [2]; -0.674 (inactive) in [3]; -0.447 (inactive) in [5]; -0.338 (inactive) in assay [6]; 0.632 (inactive) in assay [7]. Besides, the z-score in assay [8] was 0.378 (inactive); in assay [9] it was 0.478. For the same compound, the composite z-score was 0.227 (inactive) in [4] and -0.148 in [10].

Take `COCCOC(=O)N1C(=O)[C@@]2(c3cc(C#CC4(O)CCCCCC4)ccc31)[C@H](c1ccc(O)cc1)N1[C@H](c3ccccc3)[C@H](c3ccccc3)OC(=O)[C@H]1[C@@H]2C(=O)NC[C@H](O)c1ccccc1`: the z-score in [1] is 0.267; in assay [2], 0.31 (inactive); in assay [3], -1.45 (inactive); in [5], 1.29 (inactive); in assay [6], 0.657 (inactive); in assay [7] it was 0.157 (inactive). The z-score was -0.105 (inactive) in assay [8] and -1.62 in assay [9]. For the same compound, the composite z-score was 0.658 (inactive) in [4] and 0.367 in [10].

Regarding `COc1ccccc1CN1C(=O)c2ccccc2[C@@]2(Cc3ccccc3N(CC(F)(F)F)C2=O)[C@@H]1c1ccc(CO)cc1`, the z-score in [1] is -0.108; in [2], 0.981 (inactive); in assay [3] it was -0.987 (inactive); in [5], 0.723 (inactive); in [6], 0.36 (inactive); in assay [7], 0.224 (inactive). Further, the z-score in [8] was 0.499 (inactive); in assay [9], -0.624. Besides, the composite z-score was -11.7 (active) in [4] and 0.0819 in assay [10].

Turning to `CC(C)C(CO)N1C(=O)[C@@H]2C3C(=O)OCCC/C=C\[C@H]3OC23C=CCN(C(C)(C)C)C(=O)[C@@H]13` (stereo not given in full), the z-score in assay [1] was -0.263; in assay [2], 0.463 (inactive); in assay [3], -0.428 (inactive); in [5], -0.0711 (inactive); in assay [6], -0.348 (inactive); in assay [7], 0.235 (inactive). Also, the z-score was 0.129 (inactive) in assay [8] and -0.489 in [9]. Further, the composite z-score in assay [4] is -1.85 (inactive); in [10], -0.204.

Turning to `[N-]=[N+]=Nc1ccccc1[C@H]1OC(c2ccc(OCCCO)cc2)=N[C@@]1(Cc1ccccc1)C(=O)N1CCCCC1`, the z-score in [1] is -1.16; in assay [2] it was -0.722 (inactive); in assay [3], -3.61 (inactive); in assay [5] it was 0.603 (inactive); in assay [6], 1.97 (inactive); in assay [7] it was 0.359 (inactive). In addition, the z-score is 0.617 (inactive) in assay [8] and -4.52 in [9]. The results for the composite z-score in assay [4] and in [10] were -0.827 (inactive) and 0.0197, respectively.

Take `CC(CO)N1C(=O)[C@@H]2[C@H]3C(=O)OCC=C[C@H]3OC23C=CCN(C(C)(C)C)C(=O)[C@@H]13` (stereo not given in full): the z-score in [1] was 0.0792; in [2], 0.0031 (inactive); in [3], -0.555 (inactive); in [5], -0.401 (inactive); in [6], -0.505 (inactive); in assay [7], -0.554 (inactive). Further, the z-score in assay [8] is -0.762 (inactive); in assay [9], -0.794. In addition, the figures for the composite z-score in assay [4] and in assay [10] were -1.08 (inactive) and 0.252, respectively.

Regarding `COC(=O)[C@@]1(Cc2ccc(F)cc2)[C@H]2c3cc(C(=O)N4CCCC4)n(CCc4ccc(O)c(O)c4)c3C[C@H]2CN1C(=O)c1ccccc1`, the z-score is -1.48 in assay [1]; 1.78 (inactive) in assay [2]; -1.07 (inactive) in [3]; 1.78 (inactive) in [5]; 1.78 (inactive) in [6]; -0.265 (inactive) in assay [7]. Besides, the z-score in assay [8] is -0.177 (inactive); in assay [9], -0.795. The composite z-score is -0.0926 (inactive) in assay [4] and 0.32 in assay [10].

Take `C=CC1c2cc(O)c(OC)cc2CCN1Cc1cc2c(cc1Br)OCO2` (stereo not given): the z-score in assay [1] was -1.95; in [2], -12.5 (active); in [3] it was -2.21 (inactive); in [5] it was -0.0065 (inactive); in [6], -2.09 (inactive); in assay [7] it was -0.929 (inactive). The z-score in [8] was -1.69 (inactive); in assay [9], -2.82. The figures for the composite z-score in assay [4] and in assay [10] were -7.6 (inactive) and -0.0525, respectively.
